The values below come from publication PMC4336329 (PLoS ONE, 2015).

Screen size: about 310,000 compounds; about 14,000 (4.5%) showed an effect of 50% or more. The effect is printed as a negative number. This excerpt belongs to a sample that is enriched for strong results.
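Also: peak tail current of the secondary pulse compared with the same well before compound.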

The target in the experiment is human ether-à-go-go-related gene (hERG) potassium channel (human, UniProt Q12809). The experiment is described as follows: primary screen, population patch clamp on CHO cells stably expressing hERG; higher = less effect of the substance.
Chain of human ether-à-go-go-related gene (hERG) potassium channel (Q12809 whole entry, looked up): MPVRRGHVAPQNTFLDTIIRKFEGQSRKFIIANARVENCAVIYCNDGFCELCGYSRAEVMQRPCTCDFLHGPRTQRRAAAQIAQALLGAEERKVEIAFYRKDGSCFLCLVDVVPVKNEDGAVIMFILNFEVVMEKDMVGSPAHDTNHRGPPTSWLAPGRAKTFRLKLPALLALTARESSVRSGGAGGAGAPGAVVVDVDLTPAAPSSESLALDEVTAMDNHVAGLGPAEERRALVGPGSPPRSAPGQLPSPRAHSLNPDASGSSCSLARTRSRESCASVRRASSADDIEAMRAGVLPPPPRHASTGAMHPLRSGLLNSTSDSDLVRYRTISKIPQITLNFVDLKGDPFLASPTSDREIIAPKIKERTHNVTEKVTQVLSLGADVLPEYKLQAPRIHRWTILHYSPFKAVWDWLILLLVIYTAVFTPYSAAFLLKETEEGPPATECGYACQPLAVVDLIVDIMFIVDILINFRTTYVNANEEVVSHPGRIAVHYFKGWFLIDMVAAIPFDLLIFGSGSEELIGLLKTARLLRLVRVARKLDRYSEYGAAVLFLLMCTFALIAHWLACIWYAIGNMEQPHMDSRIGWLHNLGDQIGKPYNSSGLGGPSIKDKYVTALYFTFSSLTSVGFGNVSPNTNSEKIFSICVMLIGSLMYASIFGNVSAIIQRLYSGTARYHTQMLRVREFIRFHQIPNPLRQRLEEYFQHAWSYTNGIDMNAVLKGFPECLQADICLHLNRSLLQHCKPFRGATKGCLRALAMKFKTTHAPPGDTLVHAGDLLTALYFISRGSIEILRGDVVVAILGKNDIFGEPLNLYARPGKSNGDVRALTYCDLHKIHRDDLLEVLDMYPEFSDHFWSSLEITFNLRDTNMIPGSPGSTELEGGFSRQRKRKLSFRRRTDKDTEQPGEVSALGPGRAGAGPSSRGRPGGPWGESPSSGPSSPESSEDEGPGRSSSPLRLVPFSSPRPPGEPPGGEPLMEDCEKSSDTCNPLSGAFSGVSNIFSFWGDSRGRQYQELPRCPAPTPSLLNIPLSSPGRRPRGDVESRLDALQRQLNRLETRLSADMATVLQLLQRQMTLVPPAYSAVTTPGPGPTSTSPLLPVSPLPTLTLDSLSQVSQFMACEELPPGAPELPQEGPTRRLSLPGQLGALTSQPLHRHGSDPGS
In the case of `Cc1cc(C)nc(N/N=C/c2c(CO)cnc(C)c2O)n1`, the “hERG current change (%, negative = inhibition) at 10uM” value amounted to -10.7%. The same measure for `COc1ccccc1-n1cc2ccc([N+](=O)[O-])cc2n1`: 8.8%; for `O=C(Nc1ccc(N2CCN(C(=O)c3ccccc3)CC2)c(Cl)c1)c1cccnc1`: -31.2%; for `C=CCOC(=O)C1=C[C@@H](c2ccccc2)[C@H](CCCO)[C@@H](OCC)O1`: -9.65%. Take `CCN1C(N(C)C)=NC[C@@H]1Cc1ccccc1`: the “hERG current change (%, negative = inhibition) at 10uM” value is recorded as -1.57%. Consider `CCN(CC)CCN(C(=O)c1cc2ccccc2cc1OC)c1nc2ccc(OC)cc2s1.Cl`, for which the “hERG current change (%, negative = inhibition) at 10uM” value is recorded as -13.4%. For `COc1ccc(CCC(C)N2CCC(CO)(Cc3ccccc3)CC2)cc1` (centres unmarked) the value was -73.4%; for `CCO.CCOC(=O)c1c(-c2ccccc2)oc2ccc(OC(C)C(=O)O)cc12` (centres unmarked), -15%; for `COc1ccc(C2C(C(=O)N3CCC(C(N)=O)CC3)CC(=O)N2c2ccc(OC)cc2)cc1` (centres unmarked), -1.19%. The same measure for `COCc1nnc(NC(=O)c2cccc(NC(=O)c3ccccc3)c2)s1`: -8.59%; for `CCCCn1c(C)csc1=Nc1cccnc1`: -2.02%; for `CC1CCN(CCCNC(=O)c2cc3sccc3n2C)CC1`: -57.3%. Regarding `O=C(COc1ccccc1)NCC(c1ccco1)N1CCN(c2ccccc2)CC1` (centres unmarked), the “hERG current change (%, negative = inhibition) at 10uM” value is recorded as -26.6%. For the compound `Cc1ccc(OCC(=O)NNC(=O)CCc2ccccc2)c(Br)c1`, the “hERG current change (%, negative = inhibition) at 10uM” value is on record as 10%. On to `CCC(=O)Nc1ccc(OCC2CCCO2)cc1` (centres unmarked), for which the “hERG current change (%, negative = inhibition) at 10uM” value is given as 7.08%. The same measure for `CN(Cc1nc2ccc(F)cc2[nH]1)Cc1nc(CC2CC2)no1`: -12.3%; for `OC1(c2ccc(Cl)cc2)CN(c2ccccc2)C2=[N+]1CCS2.[Br-]` (centres unmarked): -50.4%. The same measure for `COc1ccc2c(c1)c(C(=O)O)c(C)n2C(C)C`: 13.3%; for `CC(=O)Nc1ccc(CN(C)CC2CCCN(CCc3cccc(C(F)(F)F)c3)C2)cc1` (centres unmarked): -68.4%; for `COc1ccc(CN2C(=O)Cc3c2nc(N)c2c(N)nc(N4CCOCC4)c(C#N)c32)cc1`: -36.8%. For `O=C(COCc1cc(-c2ccc3c(c2)OCO3)on1)N1CCCCC1` the value was 4.66%. `COc1ccccc1CNC(=O)C1CCN(Cc2nc(-c3cccc(Cl)c3)oc2C)CC1`: the “hERG current change (%, negative = inhibition) at 10uM” value was -78%.

Regarding `COc1cc(OC)c2c(-c3ccccc3)cc(=O)oc2c1C(CCN1CCCCC1)c1ccc(N(C)C)cc1` (centres unmarked), the “hERG current change (%, negative = inhibition) at 10uM” value came out at -25%. For `O=C1C(O)CC2c3ccccc3CC3(CCCC3)N12` (centres unmarked) the value was 6.83%; for `COc1ccccc1CN1CCN(Cc2nc(-c3ccc(C)cc3)oc2C)CC1`, -58.8%; for `Cc1cc(C)cc(N2C(=O)CC(N(C(=O)c3ccco3)c3cc(C)cc(C)c3)C2=O)c1` (centres unmarked), 12.8%. In the case of `C/C(N)=C(/C#N)C(=O)COC(=O)CC1CCCC1`, the “hERG current change (%, negative = inhibition) at 10uM” value is recorded as -2.15%. The same measure for `C#CCOC(=O)CCCNc1ccc([N+](=O)[O-])cc1[N+](=O)[O-]`: -51.1%.

On to `C=C(C)c1cccc(C(C)(C)NC(=O)NC2CCCC2)c1`, for which the “hERG current change (%, negative = inhibition) at 10uM” value was 15.1%. For `Cc1nn(S(=O)(=O)c2cccc([N+](=O)[O-])c2)c(C)c1Br` the value was 10.7%; for `CCC1(C)Cc2c(sc3nnn(CC(=O)Nc4cccc5ccccc45)c(=O)c23)CO1` (centres unmarked), 3.09%; for `CC(C)CC1Nc2ccc(C(=O)NCCCN3CCCCC3C)cc2NC1=O` (centres unmarked), 3.4%. The same measure for `Cc1ccsc1C(=O)C1CCCN(Cc2cnn(C(C)C)c2)C1` (centres unmarked): -56.4%; for `COc1ccccc1N1CCN(C/C=C/c2ccc(N(C)C)cc2)CC1`: -53.9%. The same measure for `CCOC(=O)N1CCC(Nc2ccc3nnc(-c4ccccc4)n3n2)CC1`: -82%; for `CC(C)CN(C(=O)COC(=O)c1ccc(Br)cc1)c1c(N)n(Cc2ccccc2)c(=O)[nH]c1=O`: -2.83%; for `CC(NC(=O)c1cccc(S(=O)(=O)N2CCN(Cc3ccccc3)CC2)c1)c1ccc(Br)cc1` (centres unmarked): -17.6%.

Turning to `CC(/C=C/c1ccco1)=N/NC(=O)OC(C)(C)C`, the “hERG current change (%, negative = inhibition) at 10uM” value amounted to 3.46%. For `CC1CCN(CC#CCOc2ccc(Cl)cc2)CC1.O=C(O)C(=O)O` the value was -5.81%; for `CC(/C=N/NC(=O)c1nn(C)c(C)c1Br)=C\c1ccccc1`, -53.8%; for `COC(=O)C1=C(C)Nc2c(c(=O)n(C)c(=O)n2C)C1c1cccnc1` (centres unmarked), -2.61%. For `O=C(O)c1ccc(Cl)c(NC(=S)NC(=O)c2cccc(COc3ccccc3)c2)c1` the value was 30.4%; for `Cc1c(Cl)c([N+](=O)[O-])nn1Cc1ccc(C(=O)N/N=C\c2cc(Cl)ccc2O)o1`, 14.9%.

On to `CC(=O)c1ccccc1OCC(O)CN1CCN(C(c2ccccc2)c2ccccc2)CC1` (centres unmarked), for which the “hERG current change (%, negative = inhibition) at 10uM” value is -66.7%. For `O=C(CN1CCCN(S(=O)(=O)c2ccc(F)cc2)CC1)Nc1ccccc1Br` the value was -49.1%; for `O=C(c1ccc(Cl)cc1)C1CCCN(Cc2cccn2-c2cccnc2)C1` (centres unmarked), -42%. For `CN1CCN(C(=O)C2=C[C@H](c3ccc(Br)cc3)C[C@H](OCCCCO)O2)CC1` the value was -47.7%. As for `O=C(NCCc1ccccc1)C1CCN(S(=O)(=O)c2cccc3nonc23)CC1`, the “hERG current change (%, negative = inhibition) at 10uM” value is -10.5%. For `c1ccc(CSc2nc3ccccc3[nH]2)cc1` the value was 17.6%; for `O=C(Nc1cccc(-n2cnnn2)c1)c1cc(Cl)nc(Cl)c1`, -4.24%; for `Cc1nnc(C)c2c(C)n(C(c3ccccc3)c3ccccc3)c(C)c12`, -71.4%.

Regarding `COc1ccc(OC)c(N=Cc2c(O)c3ccccc3oc2=O)c1`, the “hERG current change (%, negative = inhibition) at 10uM” value is on record as 12.9%. Turning to `O=C1CCc2cc(S(=O)(=O)N3CCC(C(=O)NC4CCCCCCC4)CC3)ccc2N1`, the “hERG current change (%, negative = inhibition) at 10uM” value is given as 10.8%. For `COc1ccc(CCNCc2ccc(OC)c(OC)c2OC)cc1` the value was -37.6%; for `COc1cccc(-n2c(SCC(=O)NCc3cccs3)nc3ccccc3c2=O)c1`, -2.74%.

Regarding `CCOC(=O)CCCNc1ccc([N+](=O)[O-])cc1[N+](=O)[O-]`, the “hERG current change (%, negative = inhibition) at 10uM” value is reported as -13.3%. The same measure for `Brc1ccc(OCCCCN2CCCCC2)cc1`: -53.6%; for `COC(=O)/C(=C1/Oc2ccc(C)cc2S1)C(F)(F)F`: 32.8%; for `O=C(COC(=O)C12CC3CC(CC(C3)C1)C2)Nc1ccc([N+](=O)[O-])cc1Br`: 8.64%. Consider `CCOc1ccc2nc(N3CCCC(C(=O)NC4CCCC4)C3)sc2c1` (centres unmarked), for which the “hERG current change (%, negative = inhibition) at 10uM” value was -0.903%. The same measure for `COc1ccc(C(=O)/C=C/c2cccs2)c(OC(=O)c2cccc([N+](=O)[O-])c2)c1`: 5.34%. The same measure for `c1cncc(CSc2nnc3ccc(-c4ccncc4)nn23)c1`: -26.7%; for `CCCN1Cc2cccc(C(=O)NCc3ccccc3)c2C1=O`: -34.9%.

As for `C=CCOC(=O)C(C#N)c1nc2ccccc2nc1N1CCN(Cc2ccccc2)CC1` (centres unmarked), the “hERG current change (%, negative = inhibition) at 10uM” value is on record as -62.1%. With `COc1ccc(-c2noc(CCC(=O)Nc3cc(OC)ccc3OC)n2)cc1`, the “hERG current change (%, negative = inhibition) at 10uM” value was -14.7%. The same measure for `O=C(CCN1C(=O)/C(=C/c2cccs2)SC1=S)Nc1ccccc1O`: 13.7%.

`CCOC(=O)c1c(NC(=O)CC)sc2c1CCN(Cc1ccccc1)C2.Cl`: the “hERG current change (%, negative = inhibition) at 10uM” value is -14.5%.

As to `COCCNC(=O)c1cc2c(-c3ccccc3F)nn(C)c2s1`, the “hERG current change (%, negative = inhibition) at 10uM” value is -6.2%.

With `COc1ccc(C(=O)O/N=C(\N)Cc2ccc([N+](=O)[O-])cc2)c(OC)c1`, the “hERG current change (%, negative = inhibition) at 10uM” value is on record as -57.1%.

For `COc1cc(C(=O)Nc2ccc(S(=O)(=O)NC(C)C)cc2)cc(OC)c1OC`, the “hERG current change (%, negative = inhibition) at 10uM” value was -2.49%. For `CC(C)NCc1nnc(-c2ccc(Cl)cc2)o1` the value was 15.9%; for `CC1CN(CCOc2ccc([N+](=O)[O-])cc2)CC(C)O1.O=C(O)C(=O)O` (centres unmarked), -46.2%. For `CC(C)CN(CC(C)C)C(=O)CN1c2cccc3cccc(c23)S1(=O)=O`, the “hERG current change (%, negative = inhibition) at 10uM” value is 18.1%.

As for `CN(C)S(=O)(=O)c1cccc(C(=O)Nc2ccccc2N2CCCCC2)c1`, the “hERG current change (%, negative = inhibition) at 10uM” value was 5.55%. For `CS(=O)(=O)Nc1ccc(C(=O)Nc2ccccc2-c2ccccc2)cc1` the value was -65.9%. Consider `COc1ccc(C(=O)NCC(=O)N/N=C/c2cccc(OC(=O)c3ccco3)c2)cc1OC`, for which the “hERG current change (%, negative = inhibition) at 10uM” value is recorded as 21.6%. For `COc1cc(/C=C2/N=C(C3CCCCC3)OC2=O)cc(OC)c1OC` the value was -17.5%; for `CCc1cc(C(=O)Cc2ccc(F)cc2)c(O)cc1O`, -12.7%; for `Cc1ccc(C(=O)CCNc2cccc(Br)c2)o1`, 4.71%.

As for `Cn1cc(CNCc2cnc3ccccn23)c(-c2ccc(Oc3ccccc3)cc2)n1`, the “hERG current change (%, negative = inhibition) at 10uM” value is reported as -50%. As to `CCCNC(=O)C/C(C)=N/NC(=O)C(=O)Nc1ccccn1`, the “hERG current change (%, negative = inhibition) at 10uM” value was 29.4%. The same measure for `Cc1ccc(S(=O)(=O)NC23CC4CC(CC(C4)C2)C3)cc1`: 3.97%. For `COc1ccc(-n2cc(CNC(C)c3ccncn3)c(-c3cccc(F)c3)n2)cc1` (centres unmarked) the value was -59.4%; for `COc1cc(NC(=O)CSc2nc(C)c(C)c(C)n2)c(C)cc1[N+](=O)[O-]`, 0.898%; for `Brc1cccc(OCCCCN2CCCCC2)c1.O=C(O)C(=O)O`, -68.9%. The same measure for `COc1ccc(C(=O)C2CCCN(Cc3cnc(C)s3)C2)c(OC)c1` (centres unmarked): -42.3%.

Turning to `Cc1nn2c(NCC(C)C)c3c(nc2c1-c1ccccc1)CCC3`, the “hERG current change (%, negative = inhibition) at 10uM” value was 4.8%.

Turning to `O=C(NCCc1cccc(C(F)(F)F)c1)C1CCC(=O)N(Cc2ccc(Cl)cc2)C1` (centres unmarked), the “hERG current change (%, negative = inhibition) at 10uM” value was -59%. The same measure for `COc1ccc(OCCNC(=S)Nc2cccc3ccccc23)cc1`: 3.79%.
